PubChem BioAssay (NCATS)
Values without a mark were called inactive. Calls come from the whole dose curve; as a rule, active = well fitted curve in the direction sought with a large enough effect; inactive = no such curve, though single readings can be large or run the other way.

experiment: qHTS for small molecule inhibitors of Yes1 kinase: Counter Assay (AID 686950); details: series mostly up to 76.9 µM; activity change, negative = inhibition: at the top concentration;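 note: no kinase present so only ADP-Glo detection of a fixed ADP amount is tested; luminescence from ADP-Glo reporting ADP in a fixed ATP and ADP mixture; 0% = DMSO wells with ATP plus ADP and -100% = ATP-only wells without ADP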
Method in brief: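 No kinase present; 0.08 mM ATP + 0.02 mM ADP in 50 mM Tris pH 7.5, 10 mM MgCl2, 150 mM NaCl, 1 mM DTT; 20 min compound preincubation, 60 min RT, ADP-Glo luminescence, normalized to ATP/ADP (max) and ATP-only (min).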

SMILES | activity change, negative = inhibition
Cc1cccc(-c2[nH]c(C(C)(C)C)nc2-c2ccc3nccnc3c2)n1 | 5.24%
Clc1ccc(Nc2nnc(Cc3ccncc3)c3ccccc23)cc1 | 4.88%
S=C(NCc1ccc2c(c1)OCO2)N1CCN(c2ncnc3c2oc2ccccc23)CC1 | 3.91%
CCOc1ccn(-c2ccc(F)cc2)c(=O)c1C(=O)Nc1ccc(Oc2ccnc(N)c2Cl)c(F)c1 | 6.39%
CN(C)c1ccc(C2Nc3ccc4ccccc4c3C3=C2C(=O)CC(C)(C)C3)cc1Br (stereo not drawn) | -5.06%
Cc1ccnc(NS(=O)(=O)c2ccc(NC(=O)Nc3ccc(S(=O)(=O)Nc4nccc(C)n4)cc3)cc2)n1 | 2.48%
COc1cc(F)c(F)c(Nc2ccc(I)cc2F)c1NS(=O)(=O)C1(C[C@H](O)CO)CC1 | 1.61%
CN[C@@H](C)C(=O)N[C@H]1CCCC[C@H]2CC[C@@H](C(=O)N[C@@H](c3ccccc3)c3cn(CCCCc4ccc(CCCCn5cc([C@@H](NC(=O)[C@@H]6CC[C@@H]7CCCC[C@H](NC(=O)[C@H](C)NC)C(=O)N76)c6ccccc6)nn5)cc4)nn3)N2C1=O | -3.6%
CC(C)(C)OC(=O)CN(Cc1ccc(Cl)cc1)Cc1ccc([N+](=O)[O-])s1 | 0.92%
O=S(=O)(N=Cc1c(O)ccc2ccccc12)c1cccs1 | -6.01%
CCC(C)(C)C(=O)O[C@H]1C[C@@H](C)C=C2C=C[C@H](C)[C@H](CC[C@@H]3C[C@@H](O)CC(=O)O3)[C@H]21 | 3.33% [at 47.8 µM]
NC(=O)c1ccc(I)c([N+](=O)[O-])c1 | 1.26%
COCC(=O)NCC=Cc1ccc2ncnc(Nc3ccc(Oc4ccc(C)nc4)c(C)c3)c2c1 | 4.49%
